About 83,000 compounds went through this panel and 20% of them were active in at least one assay; those are over-represented in the sample as a whole.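 Activity criterion: percent growth below 10, measured after cells in 96-well plates were exposed to a single compound concentration for 48 hours.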 The source made the active and inactive calls.

Our source for the growth values is PubChem BioAssay (NCI).

The test system of the test is EKVX NSCLC. Kind of test: NCI-60 one-dose screen, 48 h (100 = growth as untreated, 0 = no growth, -100 = all killed). Conditions: 10 µM unless noted. On the procedure: Growth inhibition of the EKVX human Non-Small Cell Lung tumor cell line is measured as a screen for anti-cancer activity. Cells are grown in 96 well plates and exposed to the test compound for 48 hours. Compounds are tested at a single concentration, which is 10^-5 M for most compounds. The reported endpoint is percent growth (GI% or GIPRCNT), where numbers from 0 - 100% represent growth inhibition, and numbers from -100% - 0 represent cell death. For example, a value of 40 represents 60% growth inhibition. A value of 0 means no net growth occurred over the course of the experiment. A value of -40 indicates 40% of cells at the beginning of the experiment died by the end of the experiment. A value of -100 means all cells are dead at the end of the experiment.
NCI-60 Human Tumor Cell Lines Screen was performed using the standard one-dose NCI protocol, which is described in more detail at https://dtp.cancer.gov/discovery_development/nci-60/default.htm.
Compounds with GIPRCNT values below 10 were considered active. Activity score was based on GIPRCNT using the following formula: […]
Score is 0 for GIPRCNT values of 100 or above, 50 for GIPRCNT values of 0, and 100 for GIPRCNT values of -100.
`Clc1ccc(N2N=C(c3cccc(Nc4ccncc4)c3)CC2c2ccc(Br)cc2)cc1` (stereo not given): the growth was 77.9% (inactive). The result for `COc1cc2c(cc1[N+](=O)[O-])-c1ccc([N+](=O)[O-])cc1/C2=N/NC(N)=S` reads 68.5% (inactive); that for `Clc1ccc(N2N=C(c3cccc(Nc4ccncc4)c3)CC2c2ccccc2)cc1` (stereo not given), 82.5% (inactive). The result for `CN1CCN(Cc2ccc(NC(=O)c3cncc(C#Cc4cnccc4C(F)(F)F)c3)cc2C(F)(F)F)CC1` reads 87.6% (inactive); that for `O=C1CCCCCCCCC(O)C(O)CCCC(c2cccs2)O1` (stereo not given), 82.2% (inactive); that for `COc1cc(CNC(=O)CCCCC[P+](c2ccccc2)(c2ccccc2)c2ccccc2)c(OC)c2c1OCO2`, 71.8% (inactive).

As for `O=C(OCc1nc2nc(Cl)nc(N3CCOCC3)c2[nH]1)n1ccnc1`, the growth is 62.1% (inactive).

As to `O=S(=O)(NCCCNc1nccc(-c2c(-c3ccc(F)c(O)c3)nc3sccn23)n1)c1ccc(F)cc1`, the growth was 30.6% (inactive). Take `N#C/C(=C\c1ccc(Br)cc1)n1nnc2cccc(F)c21`: the growth was 61.8% (inactive).

With `CC1=CC2(C)/C=C(C)/C=C\CC(O)/C=C3/C=CC(=C4C(=O)OC2(CC1C)C4=O)OC3` (stereo not given), the growth is 34.8% (inactive). The result for `CC1=CC[C@@H]2CC[C@]3(C)[C@H](CC[C@@H]4[C@@]5(C)CCCNC(C)(C)[C@@H]5CC[C@]43C)[C@H]2[C@@H]1C` reads 84.5% (inactive). To `O=C1Nc2c(ccc(Cl)c2Cl)/C1=C/c1ccccn1` belongs 62.3% (inactive); to `COc1ccc(CNCCN2C(=O)c3ccc4c5c(ccc(c35)C2=O)C(=O)N(CCNCc2ccc(OC)cc2)C4=O)cc1`, -69.3% (active); to `O=C1Nc2ccccc2/C1=C\c1cccc(/C=C2/C(=O)Nc3ccccc32)n1`, -37.9% (active). The result for `CCCCc1ccc(Nc2nnc(SCC(=O)NC(=O)NCC)s2)cc1` reads 110% (inactive); that for `C#CCNC(=O)[C@H](Cc1ccccc1)NC(=O)[C@]12CC[C@@H](C(=C)C)[C@@H]1[C@H]1CC[C@@H]3[C@@]4(C)Cc5c([nH]c6ccccc56)C(C)(C)[C@@H]4CC[C@@]3(C)[C@]1(C)CC2`, 94% (inactive); that for `COc1cc(C2CC(c3cccc(Nc4ccncc4)c3)=NN2c2ccccc2)cc(OC)c1OC` (stereo not given), 71.2% (inactive).

For `C(=C\c1n(Cc2ccc3ccccc3c2)c(-c2ccccc2)c(-c2ccccc2)[n+]1Cc1ccc2ccccc2c1)/c1ccccc1`, the growth is -77.5% (active). To `O=C(O)CNC(=O)CN1C(=O)c2ccccc2C1=O` belongs 103% (inactive); to `Cc1ccc(-c2csc(/N=C3\C(=O)Nc4ccccc43)n2)cc1`, 33.6% (inactive). The result for `CN1C2CCC1CN(c1cnc(C(=O)Nc3cc(F)cc4cccnc34)cn1)C2` reads 45.9% (inactive); that for `COc1ccc(/C(C)=N/NC(=O)CSc2nc3ccccc3c(=O)n2Cc2ccc(S(N)(=O)=O)cc2)c(OC)c1`, 89.9% (inactive).

Consider `COC(=O)Nc1nc2ccc(C(=O)c3cccc(I)c3)cc2[nH]1`, for which the growth is 29.9% (inactive).

Regarding `C[C@@H]1CN(Cc2ccc(/C=C/c3n[nH]c4ccc5nc(-c6cn[nH]c6C(F)(F)F)c6c(c5c34)CCCC6)cc2)C[C@H](C)O1`, the growth was 32.4% (inactive). In the case of `Brc1ccc(C2CC(c3cccc(Nc4ccncc4)c3)=NN2c2ccccc2)cc1` (stereo not given), the growth was 95.7% (inactive). To `COc1ccc(Nc2nc(N)nc3c2CCc2occc2-3)cc1` belongs 84.1% (inactive); to `N#Cc1ccc(-c2ccc3c(c2)NC(=O)/C3=C\c2ccc[nH]2)cc1`, 26.5% (inactive). Take `COc1cc2nnn3c4ncccc4c(N=O)c3c2cc1OC`: the growth is 106% (inactive).

On to `Cc1c2c(cc[n+]1Cc1ccccc1)c1ccc(OCC3CCCCC3)cc1n2CC1CCCCC1`, for which the growth is -75.5% (active). With `Clc1ccc(C2CC(c3cccc(Nc4ccncc4)c3)=NN2c2ccccc2)cc1` (stereo not given), the growth was 89.8% (inactive). The result for `O=C(NNc1nc(Cl)nc(N2CCN(C(c3ccccc3)c3ccccc3)CC2)n1)c1ccccc1` reads 64% (inactive); that for `Cn1c(=O)c2[nH]c(CCCc3nc4c([nH]3)c(=O)n(C)c(=O)n4C)nc2n(C)c1=O`, 113% (inactive).

With `Clc1nc(Cl)c2ncn(CC3(Cn4cnc5c(Cl)nc(Cl)nc54)COC3)c2n1`, the growth is -71.6% (active). As for `CCN(CC)CCOC(COc1cc(C)cc(C)c1)COc1cc(C)cc(C)c1`, the growth is 53% (inactive). In the case of `COc1cc(C2CC(c3cccc(Nc4ccncc4)c3)=NN2c2ccc(Cl)cc2)cc(OC)c1OC` (stereo not given), the growth was 65.2% (inactive). `CC1CCN(C(=O)OCc2nc3nc(Cl)nc(N4CCOCC4)c3[nH]2)CC1`: the growth was 40.4% (inactive). In the case of `O=C(N/N=C/c1ccc(F)cc1)c1ccccc1Nc1cccc(C(F)(F)F)c1`, the growth is 102% (inactive). The result for `CCOC(=O)N1CCN(CCCCl)CC1` reads 98.2% (inactive); that for `COc1cc2nc(-c3ccc(C#N)cc3)[nH]c(=O)c2cc1OC`, 98.7% (inactive); that for `Fc1ccc2nc3c(cc2c1)CSc1nnc(-c2ccc[nH]c2=S)n1N3`, 94.2% (inactive).
